# Results as given in PubChem BioAssay AID1445 (SRMLSC, 2008).
# The campaign covered roughly 220,000 compounds. About 910 (0.41%) were called active.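 Rule for the calls: active = primary inhibition above the hit cutoff, then over 50% inhibition at one or more dose response concentrations (cut at about 23% in these data, passing the limit was not always enough); inconclusive = conflicting primary data, or primary hits not chosen for dose response; inactive = low primary inhibition, or under 50% at every dose.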 What follows is part of a selection rich in actives, with near analogues and random picks from the rest. Results with a measured potency or affinity are listed apart.
# Target: Aminopeptidase N (Plasmodium falciparum (isolate 3D7)) (UniProt O96935)
# Sequence (O96935 whole entry, looked up): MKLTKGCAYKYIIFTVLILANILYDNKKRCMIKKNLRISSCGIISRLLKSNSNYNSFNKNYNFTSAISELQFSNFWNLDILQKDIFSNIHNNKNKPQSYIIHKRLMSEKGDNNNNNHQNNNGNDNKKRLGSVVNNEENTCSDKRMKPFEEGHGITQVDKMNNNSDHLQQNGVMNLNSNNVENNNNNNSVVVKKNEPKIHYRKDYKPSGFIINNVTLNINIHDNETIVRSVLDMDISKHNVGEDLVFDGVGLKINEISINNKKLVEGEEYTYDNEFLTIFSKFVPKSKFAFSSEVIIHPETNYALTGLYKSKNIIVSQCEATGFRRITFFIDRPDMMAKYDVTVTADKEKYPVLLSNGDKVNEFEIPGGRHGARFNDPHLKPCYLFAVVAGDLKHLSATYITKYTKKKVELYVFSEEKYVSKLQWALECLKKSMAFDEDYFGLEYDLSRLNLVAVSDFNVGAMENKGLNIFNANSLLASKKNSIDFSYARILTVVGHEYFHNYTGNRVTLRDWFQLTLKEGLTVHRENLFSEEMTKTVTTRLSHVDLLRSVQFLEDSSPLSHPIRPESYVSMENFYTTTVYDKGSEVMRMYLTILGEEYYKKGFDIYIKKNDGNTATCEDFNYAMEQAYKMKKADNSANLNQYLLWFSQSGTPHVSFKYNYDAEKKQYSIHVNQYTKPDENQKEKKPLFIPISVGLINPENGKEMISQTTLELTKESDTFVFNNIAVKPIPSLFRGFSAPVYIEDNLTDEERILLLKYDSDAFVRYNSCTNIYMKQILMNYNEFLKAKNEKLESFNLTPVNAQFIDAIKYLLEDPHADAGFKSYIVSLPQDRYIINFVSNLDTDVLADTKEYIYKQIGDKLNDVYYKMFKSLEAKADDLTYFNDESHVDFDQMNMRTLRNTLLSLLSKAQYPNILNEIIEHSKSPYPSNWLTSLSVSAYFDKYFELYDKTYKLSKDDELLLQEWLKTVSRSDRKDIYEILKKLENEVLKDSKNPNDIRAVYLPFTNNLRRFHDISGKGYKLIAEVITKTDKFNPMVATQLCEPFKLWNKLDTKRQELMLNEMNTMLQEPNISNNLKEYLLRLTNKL
# Test: malaria alanyl aminopeptidase activity blockers – biochemical, fluorogenic H-Leu-NHMec substrate, 1536-well (AID 1445);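 note: plate controls were DMSO full reaction for no effect and no enzyme background for full effect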
# Settings: recombinant M1AAP, H-Leu-NHMec fluorogenic kinetic assay; at 30 µM, hits give high values unless noted
row,SMILES,inhibition
1,CCC(C)c1ccc2oc(-c3ccc(NC(=O)Cn4cnc5c(=O)n(C)c(=O)n(C)c54)cc3)nc2c1 (configuration not stated),17.4% (inactive)
2,CCOC(=O)c1cc2sccc2n1CC(=O)OC,5.03% (inactive)
3,COc1ccc(/C=N/NC(=O)c2ccc(N)cc2)cc1Cn1cc([N+](=O)[O-])cn1,16.6% (inactive)
4,Cc1cccc(-c2cc3nc4c(c(NCc5ccco5)n3n2)CCCC4)c1,-3.49% (inactive)
5,O=[N+]([O-])c1cc(S(=O)(=O)Nc2ccccc2)ccc1NCc1cccnc1,6.72% (inactive)
6,O=C(NCc1cccs1)C1CCN(S(=O)(=O)c2cccc3nsnc23)CC1,6.27% (inactive)
7,Cc1ccnc2nc(C(=O)Nc3ccc(S(=O)(=O)N4CCCC4)cc3)nn12,-4.02% (inactive)
8,O=C(Oc1ccc(OC(=O)c2ccco2)c(S(=O)(=O)c2ccc(Cl)cc2)c1)c1ccco1,4.36% (inactive)
9,CCOc1ccc(NC(=NCc2ccc3c(c2)OCO3)SC2CC(=O)N(c3ccc(C(=O)O)cc3)C2=O)cc1 (configuration not stated),1.35% (inactive)
10,COc1ccccc1C1CC(c2c(-c3ccccc3)c3cc(Cl)ccc3[nH]c2=O)=NN1S(C)(=O)=O (configuration not stated),33.3% (inactive)
11,Cc1ccc(N(CC(=O)NC(C)(C)C)C(=O)CS(=O)CC(=O)Nc2ccc3c(c2)OCO3)cc1 (configuration not stated),8.92% (inactive)
12,Cc1ccc(Nc2cc(-n3nc(C)cc3C)ncn2)c(C)c1,-27.3% (inactive)
13,CCn1c(COc2ccc(=O)n(-c3ccccc3)n2)nnc1SCc1ccccc1,1.85% (inactive)
14,CCOC(=O)C1=C(C)NC2=C(C(=O)CCC2)C1c1ccc(O)c(OCC)c1 (configuration not stated),-7% (inactive)
15,C[C@H](NC(=O)c1ccco1)C(=O)Nc1ccc(S(=O)(=O)N2CCCC2)cc1,-6.98% (inactive)
16,Cc1ccc(CNC(=O)CSc2nc3ccsc3c(=O)n2Cc2ccccn2)cc1,15.8% (inactive)
17,O=C(N/N=C\c1ccc(O)c([N+](=O)[O-])c1)C1COc2ccccc2O1 (configuration not stated),21.5% (inactive)
18,Nc1cccc(-c2nc3ccc(N)cc3s2)c1,8.49% (inactive)
19,CC(/C=C1\SC(=S)N(C(C(=O)O)C(C)C)C1=O)=C\c1ccccc1 (configuration not stated),14% (inactive)
20,COc1ccc(N=C2NC(=O)/C(=C\c3ccco3)S2)cc1,6.07% (inactive)
21,O=C(Nc1ccccc1N1CCOCC1)c1cccnc1,-1.63% (inactive)

row,SMILES,inhibition
1,O=C(C1CCCCC1)N1CCCn2c1nc1ccccc12,26.8% (active)
2,COCC(=O)N(Cc1ccccc1)c1ccccn1,17.1% (inactive)
3,COc1ccc(NC(=S)N(CCc2c(C)[nH]c3ccccc23)Cc2ccco2)cc1,-1.5% (inactive)
4,CCCCc1nc(NCc2ccccc2)c(C#N)c2c1COC(C)(C)C2,-3.84% (inactive)
5,Cc1noc(NS(=O)(=O)c2ccc(NC(=O)CSc3ncccn3)cc2)c1C,1.83% (inactive)
6,CC(=O)N1N=C(c2c(-c3ccccc3)c3cc(C)ccc3[nH]c2=O)CC1c1ccco1 (configuration not stated),20% (inactive)
7,COc1ccc(-c2cn(-c3cccc(C)c3)c(=O)[nH]2)cc1OC,0.73% (inactive)
8,Cc1ccc(Oc2cc(NC(=O)CCCn3nc([N+](=O)[O-])c(Cl)c3C)cc([N+](=O)[O-])c2)cc1,2.94% (inactive)
9,COCCCNC(=O)c1ccccc1Sc1ccc(NC(C)=O)nc1,2.96% (inactive)
10,CC(=O)Nc1cccc(NC(=O)C2CCCN2C(=O)Nc2ccccc2C)c1 (configuration not stated),-3.25% (inactive)
11,N#Cc1nc(-c2ccc(F)cc2)oc1NCCN1CCOCC1,3.45% (inactive)
12,N#Cc1nc(COc2ccc(-c3ccccc3)cc2)oc1NCCCN1CCOCC1,-3.18% (inactive)
13,Cc1cc(-c2nc3c4c5c(sc4[nH]c(=O)n3n2)CCC5)c(C)o1,27.1% (active)
14,O=C(CCCC(=O)N(CC(=O)NC1CCCCC1)Cc1ccc2c(c1)OCO2)Nc1ccccn1,1.7% (inactive)
15,Cc1cc(C)c2c3c(sc2n1)C1(CCSCC1)C(C#N)=C(N)O3,9.27% (inactive)
16,Nc1c(S(=O)(=O)c2ccccc2)c2nc3ccccc3nc2n1Cc1ccco1,21.5% (inactive)
17,O=c1cnnc(N/N=C/c2ccc3c(c2)OCO3)[nH]1,4.09% (inactive)
18,CCCCOC(=O)Nc1nnc(CCOCC)s1,2.38% (inactive)
19,CCCCN1C(=O)C(O)=C(C(C)=O)C1c1ccccc1[N+](=O)[O-] (configuration not stated),-0.46% (inactive)
20,Cc1ccc2[nH]c(=O)c(CN(Cc3ccco3)S(=O)(=O)c3c(C)ccc4nsnc34)cc2c1,24.1% (active)
21,O=C(NCc1ccccc1)c1cc(-c2cccs2)on1,-3.95% (inactive)

row,SMILES,inhibition
1,Cc1cc(SCC(=O)N/N=C/c2ccc(O)c(O)c2)c(C)cc1Br,-0.74% (inactive)
2,COC(=O)c1ccc(Sc2ccc(C)cc2)c(N)c1,11.3% (inactive)
3,O=C(Nn1c(-c2ccccc2)nc2ccccc2c1=O)c1ccco1,15.6% (inactive)
4,C#CCN1C(=O)S/C(=C/c2cc(C)n(CC)c2C)C1=O,9.33% (inactive)
5,CS(C)(=O)=NS(=O)(=O)c1ccc(Cl)cc1,1.82% (inactive)
6,CC(=O)Nc1ccc(Nc2cc(-c3ccccc3)nc3ncnn23)cc1,1.24% (inactive)
7,N=c1c(C(=O)NCC2CCCO2)cc2c(=O)n3ccccc3nc2n1Cc1cccnc1 (configuration not stated),20% (inactive)
8,COCCn1c(=NC(C)=O)sc2cc([N+](=O)[O-])ccc21,1.15% (inactive)
9,O=C(c1ccccc1F)N1CCN=C1c1ccccc1,6.9% (inactive)
10,COc1cc(C2c3c(-c4cc(C)cc(C)c4O)n[nH]c3C(=O)N2CCCO)cc(OC)c1OC (configuration not stated),28.3% (active)
11,COc1ccc(OC)c(S(=O)(=O)N2CCC(C(=O)NCc3ccccc3)CC2)c1,57.9% (active)
12,CCCOC(=O)c1ccc(Oc2c(-c3ccc(OCC)cc3O)n[nH]c2C)cc1,-5.24% (inactive)
13,COC(=O)COC(=O)c1ccc(-n2nnnc2SC)cc1,-3% (inactive)
14,Cc1nn2c(-c3ccccn3)ccnc2c1Br,7.82% (inactive)
15,Cc1cnc(NC(=O)c2sc3ccccc3c2Cl)s1,5.85% (inactive)
16,CCOC(=O)C/C(C)=N\Nc1nc(-c2ccccc2)cs1,1.35% (inactive)
17,O=C(NC1CCCCCCC1)c1ccc2c(c1)N(Cc1ccc(F)cc1)C(=O)CS2=O (configuration not stated),23.5% (active)
18,Cc1cc(C)cc(N(C(=O)c2nsc(Cl)c2Cl)C(C(=O)NC2CCCC2)c2ccc(O)cc2)c1 (configuration not stated),-3.07% (inactive)
19,Cc1cc(NS(=O)(=O)c2ccc(NC(=O)CSc3nc4sc(C(=O)O)c(C)c4c(=O)[nH]3)cc2)no1,16.3% (inactive)
20,Cc1ccc(-n2c(=O)cc(N3CCc4ccccc4C3)[nH]c2=O)cc1,3.06% (inactive)
